Assay results taken from PubChem BioAssay (NCATS).
Values joined by “and” are separate entries in the source; they are usually repeats but may differ in a detail not shown here. Equal values may be shown once. Records with an inconclusive call do not appear. The source holds several records for some structures; these can differ, active in one and inactive in another. Active and inactive are the calls of the source. The call rests on the fitted dose curve; in most records, active means well fitted curve in the direction sought with a large enough effect; inconclusive means small, poorly fitted or top-dose-only effect, or another doubt; inactive means no such curve, though single readings can be large; an effect the other way counts as inactive or inconclusive.

Key:
[1] = qHTS assay for measurement of the activity of small molecule inhibitors on Zika virus induced Caspase-3 activity in human astrocytoma cells (AID 1224859)
In short: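 Compound added 1 h pre-infection; ZIKV 2 FFU/cell on SNB-19 cells, 6 h, 37 C/5% CO2. Caspase-Glo 3/7 luminescence; values as % inhibition of ZIKV-induced caspase activity.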

[2] = qHTS Screen of the MIPE 4.0 Collection Against Ewings Sarcoma (RDES) (AID 1259252); further: nearly all actives have a fitted effect of over 35% in size; further: potency means the concentration at half of the fitted maximal effect
In short: (§1)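 Compound titrations go onto adherent log-phase cells 4 h after seeding, incubate 48 h at 37C, then CellTiter-Glo luminescence reports viability relative to DMSO and cell-free controls.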

[3] = qHTS Screen of the MIPE 4.0 Collection Against Ewings Sarcoma (TC71) (AID 1259253); further: nearly all actives have a fitted effect of over 40% in size; further: potency means the concentration at half of the fitted maximal effect
In short: as §1

[4] = qHTS Screen of the MIPE 4.0 Collection Against Ewings Sarcoma (EW8) (AID 1259255); further: nearly all actives have a fitted effect of over 35% in size; further: potency means the concentration at half of the fitted maximal effect
In short: as §1

[5] = qHTS Screen of the MIPE 4.0 Collection Against Ewings Sarcoma (TC32) (AID 1259256); further: nearly all actives have a fitted effect of over 45% in size; further: potency means the concentration at half of the fitted maximal effect
In short: as §1

[6] = Identifying Small Molecule Inhibitors of Pancreatic Cancer Stem Cells (SN12C, Spheroid) (AID 1259360); conditions: Potency: SN12C spheroid viability; further: potency means the concentration at half of the fitted maximal effect
In short: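 Adherent (2D) versus sphere (3D) formats; spheres generated 14 d in SCM beforehand. Compound transferred by pin tool after 4 h, 48 h incubation, CellTiter-Glo endpoint.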

[7] = P-glycoprotein substrates identified in KB-3-1 adenocarcinoma cell line, qHTS therapeutic library screen (AID 1346986); further: nearly all actives have a fitted effect of over 60% in size;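 further: potency means the concentration at half of the fitted maximal effect; potency is for cytotoxicity meaning loss of cell viability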
In short: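 72 h cell-killing screen, 500 cells/well, CellTiter-Glo luminescence. Paired lines KB-3-1/KB-8-5-11; P-gp dependence checked by tariquidar co-treatment and HEK-293 MDR-19 versus empty-vector cells.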

[8] = P-glycoprotein substrates identified in KB-8-5-11 adenocarcinoma cell line, qHTS therapeutic library screen (AID 1346987); further: nearly all actives have a fitted effect of over 65% in size; further: potency means the concentration at half of the fitted maximal effect
In short: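 Luminescence from CellTiter-Glo, read 5 min after addition, quantified survival of KB-8-5-11 (P-gp-overexpressing) cells exposed to compounds for 72 h. AC50 was derived from concentration-response curves.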

[9] = NS1 protein of Zika virus - qHTS assay to identify small molecule inhibitors in human HEK 293 cells (AID 1347053); further: nearly all actives have a fitted effect of over 55% in size; further: potency means the concentration at half of the fitted maximal effect
In short: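 Readout was TR-FRET using paired anti-NS1 antibodies after 24 h infection of HEK 293 cells with ZIKV MR766 (MOI = 0.5). Compound preceded virus by 1 h; reduced signal reflects lower NS1 expression.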

[10] = Identifying Small Molecule Inhibitors of Pancreatic Cancer Stem Cells (A278, Adherent) (AID 1259361);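 further: viability read after 48 h compound exposure; nearly all actives have a fitted effect of over 35% in size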
In short: (§2)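 Viability is scored by CellTiter-Glo luminescence 48 h after dosing, expressed as percent activity against vehicle and no-cell references. Spheroid formats rely on cells cultured 14 days in stem cell media beforehand.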

[11] = Identifying Small Molecule Inhibitors of Pancreatic Cancer Stem Cells (Panc1, Spheroid) (AID 1259359);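 further: potency means the concentration at half of the fitted maximal effect; compound exposure lasted 48 h before reading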
In short: as §2

[12] = Identifying Small Molecule Inhibitors of Pancreatic Cancer Stem Cells (Panc1, Adherent) (AID 1259362); conditions: Potency: viability; further: potency means the concentration at half of the fitted maximal effect
In short: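 Endpoint: ATP-based luminescence, 48 h drug exposure. Bortezomib at 9.2 uM final as full-kill control; DMSO vehicle as negative control; activity normalized between vehicle and cell-free wells.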

Row | Structure (SMILES) | Potency [1] | Potency [2] | Potency [3] | Potency [4] | Potency [5] | Potency [6] | Potency [7] | Potency [8] | Potency [9] | IC50 (viability decrease) [10] | Potency [11] | Potency [12]
1 | c1cc(-c2cnn3cc(-c4ccc(OCCN5CCCCC5)cc4)cnc23)ccn1 | inactive | 20.9 µM (active) | 14.8 µM (active) | 18.7 µM (active) | 20.9 µM (active) | inactive | 6.51 µM (active) | 2.35 µM (active) and 10.3 µM (active) |  |  |  | 
2 | C=C1C(=CC=C2CCC[C@]3(C)[C@@H]([C@H](C)C=C[C@H](C)C(C)C)CC[C@@H]23)C[C@@H](O)C[C@@H]1O | inactive | 0.332 µM (active) | 0.743 µM (active) | 2.35 µM (active) | 0.833 µM (active) | inactive | inactive | inactive | inactive |  |  | 
3 | CCn1nnc2c(N3CCOCC3)nc(-c3ccc(NC(=O)Nc4ccc(C(=O)N5CCN(C)CC5)cc4)cc3)nc21 | inactive | 0.0148 µM (active) | 0.0418 µM (active) | 0.0066 µM (active) | 0.0074 µM (active) |  | 0.058 µM (active) |  |  |  |  | 
4 | COc1cc2c(Oc3ccc(NC(=O)C4(C(=O)Nc5ccc(F)cc5)CC4)cc3F)ccnc2cc1OCCCN1CCOCC1 | inactive | 16.6 µM (active) | 3.32 µM (active) | 1.32 µM (active) | 1.66 µM (active) | 23.5 µM (active) |  | 935 nM (active) and 5.17 µM (active) |  | 4.69 µM (active) |  | 
5 | C=CCn1c(=O)c2cnc(Nc3ccc(N4CCN(C)CC4)cc3)nc2n1-c1cccc(C(C)(C)O)n1 | inactive | 0.264 µM (active) | 0.332 µM (active) | 0.0833 µM (active) | 0.372 µM (active) | 1.66 µM (active) |  | 3.72 µM (active) and 5.8 µM (active) |  | 0.59 µM (active) | 418 nM (active) | 
6 | O=C(NC1CCNCC1)c1[nH]ncc1NC(=O)c1c(Cl)cccc1Cl | inactive | 0.187 µM (active) | 0.264 µM (active) | 0.418 µM (active) | 0.209 µM (active) | 1.05 µM (active) | 0.58 µM (active) | inactive | 3.72 µM (active) |  | 1.32 µM (active) and 1.05 µM (active) | 
7 | CN(c1ncccc1CNc1nc(Nc2ccc3c(c2)CC(=O)N3)ncc1C(F)(F)F)S(C)(=O)=O | inactive | 11.8 µM (active) | 5.9 µM (active) | 8.33 µM (active) | 10.5 µM (active) | 20.9 µM (active) | 5.17 µM (active) |  |  | 2.96 µM (active) |  | 
8 | CN1CCN(c2ccc3nc(-c4c(N)c5c(F)cccc5[nH]c4=O)[nH]c3c2)CC1 | inactive | 14.8 µM (active) | 11.8 µM (active) | 5.9 µM (active) | 14.8 µM (active) | 6.62 µM (active) | 5.17 µM (active) | 2.64 µM (active) and 8.2 µM (active) |  |  |  | 33.2 µM (active)
9 | CCCCOc1c(C(=O)c2c(F)cc(C)cc2F)cnc2n[nH]cc12 | inactive | 2.96 µM (active) | 2.96 µM (active) | 18.7 µM (active) | 16.6 µM (active) |  | inactive and 3.66 µM (active) | inactive |  |  |  | 
10 | CN(C)CC=CC(=O)Nc1cc2c(Nc3ccc(F)c(Cl)c3)ncnc2cc1O[C@H]1CCOC1 | inactive | 18.7 µM (active) | 16.6 µM (active) | 20.9 µM (active) | 16.6 µM (active) | 23.5 µM (active) |  | 9.35 µM (active) |  | 23.5 µM (active) | 11800 nM (active) | 
11 | CC(=O)Nc1nc(C)c(-c2ccc(Cl)c(S(=O)(=O)NCCO)c2)s1 | inactive | 5.9 µM (active) | 14.8 µM (active) | 16.6 µM (active) | 10.5 µM (active) |  | 9.2 µM (active) |  |  |  |  | 
12 | CC(C)(O)c1cc2nc(-c3cnc(N)nc3)nc(N3CCOCC3)c2s1 | inactive | 0.059 µM (active) | 0.132 µM (active) | 0.148 µM (active) | 0.0662 µM (active) |  | 0.411 µM (active) | 105 nM (active) and 517 nM (active) |  |  |  | 
13 | CN(C1CCc2c(c3ccccc3n2CC(=O)O)C1)S(=O)(=O)c1ccc(F)cc1 (stereo not given) | inactive | inactive | inactive | inactive | inactive |  | inactive | inactive | inactive |  |  | 
14 | Cn1cc(-c2ccncc2)c(-c2ccc(OCc3ccc4ccccc4n3)cc2)n1 | inactive | 16.6 µM (active) | 16.6 µM (active) | 20.9 µM (active) | 16.6 µM (active) |  |  | 20.6 µM (active) |  |  |  | 
15 | O=C(c1cncc(Br)c1)N1CCC(N2CCCC2)CC1 | inactive | inactive | inactive | inactive | inactive |  | inactive | inactive |  |  |  | 
16 | Cc1c(Cn2c(C)nc3c(C(=O)O)cc(N4CCOCC4)cc32)cccc1C(F)(F)F | inactive | 14.8 µM (active) | 10.5 µM (active) | 11.8 µM (active) | 14.8 µM (active) |  | inactive | inactive |  |  |  | 
17 | Nc1nc(Nc2ccc(S(N)(=O)=O)cc2)nn1C(=O)c1c(F)cccc1F | inactive | 8.33 µM (active) | 5.26 µM (active) | 8.33 µM (active) | 7.43 µM (active) |  |  | 10.5 µM (active) and 7.31 µM (active) |  |  |  | 
18 | Cc1ccc(CN2CCNCC2)cc1NC(=O)CNc1ccc(F)c(F)c1 | inactive | 6.62 µM (active) | 5.26 µM (active) | 26.4 µM (active) | 13.2 µM (active) |  | inactive | inactive | inactive |  |  | 
19 | Cn1c2ccccc2c2c3c(c4c5ccccc5n(CCC#N)c4c21)CNC3=O | inactive | 0.935 µM (active) | 1.18 µM (active) | 8.33 µM (active) | 4.69 µM (active) |  |  | 5.8 µM (active) |  |  |  | 
20 | CC(C)c1nn(-c2c(Cl)cccc2Cl)c2nc(Cc3ccc(OCCO)cc3)[nH]c(=O)c12 | inactive | 0.187 µM (active) | 0.132 µM (active) | 0.148 µM (active) | 0.105 µM (active) |  |  | 118 nM (active) and 103 nM (active) |  |  |  | 
21 | CC(C)c1cc(C(=O)N2Cc3ccc(CN4CCN(C)CC4)cc3C2)c(O)cc1O | inactive | 0.469 µM (active) | 0.235 µM (active) | 0.372 µM (active) | 0.209 µM (active) |  |  | 0.092 µM (active) |  |  |  | 
22 | CC(O)C1C(=O)N2C(C(=O)O)=C(SC3CNC(C(=O)N(C)C)C3)C(C)C12 (stereo not given) | inactive | inactive | inactive | inactive | inactive |  | inactive | inactive |  |  |  | 
23 | Clc1cccc(-c2nnnn2Cc2cccnc2)c1Cl | inactive | inactive | inactive | inactive | inactive |  | inactive | inactive | inactive |  |  | 
24 | CN(C)c1nc(Cc2ccc(NC(=O)c3ccc4ccccc4c3)cc2)nc(Cl)c1CC(=O)O | inactive | inactive | inactive | inactive | inactive |  | inactive | inactive | inactive |  |  | 
25 | CS(=O)(=O)c1ccc(-c2cnc(N)c(C(=O)Nc3ccccc3)n2)cc1 | inactive | inactive | 10.5 µM (active) | 13.2 µM (active) | 4.18 µM (active) |  | inactive | inactive | inactive |  |  | 
26 | CCOc1ccccc1OCCNC(C)Cc1ccc(OC)c(S(N)(=O)=O)c1 (stereo not given) | inactive | inactive | inactive | inactive | inactive |  | inactive | inactive | inactive |  |  | 
